# Laboratory results: PubChem BioAssay (EPA / NIEHS)
# The source holds several records for some structures; these can differ, active in one and inactive in another. Activity calls are given as the source filed them. The calls were made as follows: active = hit-call score of the fitted dose curve at least 0.9, where 1 is the maximum; inactive = score below 0.9.
# Assay: ATG_TCF_b_cat_CIS: Attagene CIS-FACTORIAL HepG2 Assay for human T-Cell-Factor with beta-catenin (TCF/b-cat) (AID 2282965)
# Settings: HepG2 TCF/beta-catenin cis-reporter transcription, actives raise or lower the signal
# Method: ATG_CIS is a cell-based, multiplexed-readout assay that uses HepG2, a human liver cell line, with measurements taken at 24 hours after chemical dosing in a 24-well plate.ATG_TCF_b_cat_CIS is one of 52 assay component(s) measured or calculated from the ATG_CIS assay. It is designed to make measurements of mRNA induction, a form of inducible reporter, as detected with fluorescence intensity signals by Reverse transcription polymerase chain reaction (RT-PCR) and Capillary electrophoresis technology.Data from the assay component ATG_TCF_b_cat_CIS was analyzed into 1 assay endpoint. This assay endpoint, ATG_TCF_b_cat_CIS, was analyzed with bidirectional fitting relative to DMSO as the negative control and baseline of activity. Using a type of inducible reporter, measures of mRNA for gain or loss-of-signal activity can be used to understand the reporter gene at the transcription factor-level as they relate to the gene TCF7 and TCF7L2 and LEF1 and TCF7L1. Furthermore, this assay endpoint can be referred to as a primary readout, because this assay has produced multiple assay endpoints where this one serves a reporter gene function. To generalize the intended target to other relatable targets, this assay endpoint is annotated to the dna binding intended target family, where the subfamily is HMG box protein.
# Human liver HepG2 cells are transiently transfected with multiple reporter transcription units (MRTUs) in 6-well plates using FuGene 6 reagent (Roche; 3 ml FuGene/1 mg DNA). The MRTU constructs are regulated by a cis-regulating element (promoter). […] A major difference between the CIS and TRANS system is that in CIS activities of endogenous TFs are measured, whereas the TRANS assay evaluates changes in activities of exogenous, chimeric NR-Gal4 proteins. […] At the end of 24 hour incubation, total RNA was isolated using TriZol reagent (Invitrogen). The isolated RNA is then reverse-transcribed using oligo(dT) primer and Mo-MLV reverse transcriptase (Invitrogen) with DNAse I (Ambion) treatment for 30 min. The one-tenth of the produced cDNA was amplified by PCR using Taq DNA polymerase (Invitrogen) and two reporter sequence-specific primers. The PCR products were fluorescently labeled by primer extension with 6-arboxyfluorescein (6-FAM) 5'-labeled reporter sequence-specific primer (2 min at 95 C, 20 s at 68 C and 10 min at 72 C) and these products were digested with 5U of HpaI (New England Biolabs) for 2h at 37 C. The fragments were purified using Qiaquick PCR columns (Qiagen), analyzed on an ABI 3130xL genetic analyzer (Applied Biosystems) with peak positions identified by using a set of X-rhodamine (ROX)-labeled MapMarker1000 molecular weight standards (BioVentures). The raw capillary electrophoresis data was processed using Attagraph software (Attagene).
Compound,AC50,outcome
COC(=O)C(F)(F)C(F)(F)OC(F)(C(F)(F)F)C(F)(F)OC(F)=C(F)F (stereo not given),9.92 µM (active),inactive
CC(O)C(F)(F)C(F)(F)F (stereo not given),,inactive
OCC(F)(F)OC(F)(F)C(F)(F)OC(F)(F)C(F)(F)OC(F)(F)CO,9.92 µM (active),
O=C(O)C=CC(F)(C(F)(F)F)C(F)(F)F,,inactive
CCC(C)(C)c1ccc(O)cc1,,inactive
N#Cc1ccc(O)cc1,,inactive
N#C/C=C/c1ccccc1,,inactive
ClC(Cl)=C(c1ccc(Cl)cc1)c1ccccc1Cl,,inactive
O=P(OCC(Br)CBr)(OCC(Br)CBr)OCC(Br)CBr (stereo not given),,inactive
O=P(Oc1ccccc1)(Oc1ccccc1)Oc1ccccc1,,inactive
CCN(CC)C1CCCCC1,,inactive
O=C(O)C(F)(F)C(F)(F)C(=O)O,,inactive
O=C(O)C1C(C(=O)O)C2(Cl)C(Cl)=C(Cl)C1(Cl)C2(Cl)Cl (stereo not given),,inactive
Nc1ccc([N+](=O)[O-])cc1Cl,,inactive
CCOP(=S)(NC(C)C)Oc1ccccc1C(=O)OC(C)C (stereo not given),,inactive
c1ccc2c(c1)sc1ccccc12,,inactive
CN(C)C(=O)Cl,,inactive
CCCCOCCOP(=O)(OCCOCCCC)OCCOCCCC,,inactive
COCCOCCO,,inactive
Nc1ccc(Cl)cc1,,inactive

Compound,AC50,outcome
O=NN1CCCC1,,inactive
CC(C)(C)c1ccccc1OP(=O)(Oc1ccccc1)Oc1ccccc1,,inactive
c1cc2c3c(cccc3c1)CC2,,inactive
COP(=O)(CCC(=O)NCO)OC,,inactive
O=C(O)CF,,inactive
Cc1ccc([N+](=O)[O-])cc1C,,inactive
OCC(F)(F)OC(F)(F)C(F)(F)OC(F)(F)C(F)(F)OC(F)(F)F,,inactive
Oc1ccc(I)cc1,,inactive
FC(F)(F)c1ccc(Cl)cc1,,inactive
FC(F)(F)C(F)(C(F)(F)F)C(F)(F)C(F)(F)CC1CO1 (stereo not given),,inactive
CCCCOCC1CO1 (stereo not given),,inactive
CSC(C)(C)C=NO,,inactive
ClC1=C(Cl)C2(Cl)C3C(Cl)C(Cl)CC3C1(Cl)C2(Cl)Cl (stereo not given),27.1 µM (active),
CCOc1ccc(C(C)(C)COCc2cccc(Oc3ccccc3)c2)cc1,,inactive
CC1(C)CN=C(NN=C(/C=C/c2ccc(C(F)(F)F)cc2)/C=C/c2ccc(C(F)(F)F)cc2)NC1,19.4 µM (active),
CCOP(=S)(Oc1ccc([N+](=O)[O-])cc1)c1ccccc1 (stereo not given),,inactive
CCCCC(CC)COC(=O)c1c(Br)c(Br)c(Br)c(Br)c1C(=O)OCC(CC)CCCC (stereo not given),,inactive
ClC(Cl)c1ccccc1,,inactive
CCCCC(CC)COP(=O)(Oc1ccccc1)Oc1ccccc1 (stereo not given),,inactive
